In all, about 350,000 compounds went through this assay and about 31,000 (8.9%) were called active. Inconclusive results (about 15%) are left out. Calls come from the whole dose curve; as a rule, active = well fitted inhibition curve with a large enough effect; inconclusive = small, poorly fitted or top-dose-only effect; inactive = no such curve, though single readings can be large or run the other way. Only a selection was taken, and actives are over-represented in it overall.
% is set by controls: 0 for no effect and ±100 for the full control effect; potency is the fitted concentration of half-maximal effect.

Chain of Histone-lysine N-methyltransferase EHMT2 (Homo sapiens) (Q96KQ7 913-1193 limits assumed): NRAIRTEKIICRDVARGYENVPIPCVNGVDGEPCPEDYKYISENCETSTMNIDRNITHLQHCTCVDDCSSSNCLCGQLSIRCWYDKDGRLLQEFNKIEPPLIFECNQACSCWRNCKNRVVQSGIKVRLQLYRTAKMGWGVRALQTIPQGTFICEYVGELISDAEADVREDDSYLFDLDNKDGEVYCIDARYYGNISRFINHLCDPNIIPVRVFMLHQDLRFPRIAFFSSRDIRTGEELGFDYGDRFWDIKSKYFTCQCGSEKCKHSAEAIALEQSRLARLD

For this test, the target named is Histone-lysine N-methyltransferase EHMT2 (Homo sapiens) (UniProt Q96KQ7). Briefly: qHTS Assay for Inhibitors of Histone Lysine Methyltransferase G9a. Note: nearly all actives have a fitted effect of over 75% in size. The following applies: G9a H3K9 monomethylation, AlphaScreen, 2 h; series mostly up to 59 µM; activity, negative = inhibition: at the top concentration. The procedure, abridged:
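AlphaScreen detection with an anti-monomethyl H3K9 antibody quantified product after a 2 h room-temperature reaction containing 500 nM biotinylated H3K9 peptide, 20 µM SAM and 20 nM enzyme, which had been preincubated 15 min with compound.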
Regarding `COc1ccc(N(C(=O)c2cccnc2)S(=O)(=O)c2ccc3c(c2)n(C)c(=O)n3C)cc1`, the “activity, negative = inhibition” value was -0.924% [at 12.7 µM] (inactive).

As for `Cc1sc(C2C(C#N)=C(N)N(c3cccc(Cl)c3)C3=C2C(=O)CCC3)cc1CN1CCOCC1` (stereo not drawn), the Potency is 15.8 µM (active).

As for `O=C(NNC(=S)NC(=O)c1cn(-c2ccccc2)nc1-c1ccccc1)c1ccncc1`, the Potency is 25.1 µM (active).

For the compound `CC(=O)NNc1cc(=O)c2c(=O)n(C)c(=O)n(C)c2[nH]1`, the “activity, negative = inhibition” value is 23.3% (inactive).

For `Cc1cc(=O)[nH]c(SCC(=O)Nc2ccc(Br)cc2)n1`, the “activity, negative = inhibition” value was 10.1% [at 12.7 µM] (inactive).

On to `Cc1ccc(OCC(=O)Nc2ccccc2C(=O)NC2CC2)cc1`, for which the activity, negative = inhibition was 16.8% [at 12.7 µM] (inactive).

On to `O=C(Nc1cc(C(F)(F)F)ccc1Cl)c1ccc2c(c1)CCN2S(=O)(=O)c1ccccc1`, for which the “activity, negative = inhibition” value is 4.92% (inactive).

Turning to `COc1ccc(OC)c(C(c2nnnn2C(C)(C)C)N2CCc3ccccc3C2)c1` (stereo not drawn), the Potency is 50.1 µM (active).

As to `CCOc1ccc(NC(=O)c2c(NC(=O)Cc3ccccc3)sc3c2CCC(C)C3)cc1` (stereo not drawn), the Potency is 2 µM (active).

On to `CCOC(=O)c1c(C)[nH]c(C)c1S(=O)(=O)N(C)CC(=O)N1CCN(c2ccccc2)CC1`, for which the “activity, negative = inhibition” value is -6.97% (inactive).

Take `Cc1ccc(OCC(=O)Nc2ccc(OCc3cc(=O)n4c(C)csc4n3)cc2)cc1C`: the “activity, negative = inhibition” value is 29% (inactive).

Regarding `CC(C)OC(=O)CN1C(=O)c2ccccc2C1=O`, the “activity, negative = inhibition” value was -1.86% [at 12.7 µM] (inactive).

`Cc1ccc(F)cc1NC(=O)c1ccc2c(c1)OCO2`: the activity, negative = inhibition is -5.61% [at 12.7 µM] (inactive).

For `O=C(O)CCCn1c(=O)c2cccn2c2ccc(F)cc21`, the “activity, negative = inhibition” value was 24.2% [at 102 µM] (inactive).

As to `O=c1oc2ccccc2cc1-c1cn(-c2ccccc2)c(=S)[nH]1`, the Potency is 1.41 µM (active).

Regarding `CC1CCN(CC(O)COc2ccc(C(=O)c3ccccc3)cc2)CC1` (stereo not drawn), the “activity, negative = inhibition” value was 3.75% [at 0.501 µM] (inactive).

Turning to `Cc1cccc(N2CCN(C3=C(c4ccccc4)C(=O)c4ccccc43)CC2)c1C`, the Potency was 3.55 µM (active).

Regarding `CN1CCCN(S(=O)(=O)c2ccc3c(c2)OCCO3)CC1`, the “activity, negative = inhibition” value is 76.4% (inactive).

For `Cc1cc(F)ccc1S(=O)(=O)Nc1ccc(C(=O)N(C)Cc2ccco2)cc1`, the “activity, negative = inhibition” value was 23.8% [at 2.33 µM] (inactive).

Turning to `CCOC(=O)c1cc(NC(=O)c2ccc(F)cc2)c(=O)n2c1oc1ccccc12`, the “activity, negative = inhibition” value was -36% (inactive).

For `O=C(CCNC(=O)c1ccccc1Cl)NCc1ccco1`, the activity, negative = inhibition was 4% [at 12.7 µM] (inactive).

Consider `CCCCOc1ccc(-c2ncc(C(=O)OCC)c(N)n2)cc1`, for which the “activity, negative = inhibition” value is 6.88% [at 12.7 µM] (inactive).

Regarding `Cc1cc(C)c2[nH]c(=O)c(CN(Cc3ccccc3)C(=S)NCCCN(C)C)cc2c1`, the activity, negative = inhibition was -28.9% [at 102 µM] (inactive).

With `CCOc1ccc(NC(=O)c2cc(S(=O)(=O)N3CCCC3)c[nH]2)cc1`, the “activity, negative = inhibition” value is -25.3% (inactive).

Turning to `COc1ccc(-c2nc3scc(CCNS(=O)(=O)c4cc(F)ccc4OC)n3n2)cc1OC`, the “activity, negative = inhibition” value was 7.7% (inactive).

For `CCOc1ccc(N2C(=O)CN(c3cccc4ccccc34)C2=S)cc1`, the activity, negative = inhibition is -2.7% [at 102 µM] (inactive).

`Cc1cccc(N2C(=O)C3C(c4ccccc4)OC4(C(=O)c5ccccc5C4=O)C3C2=O)c1` (stereo not drawn): the “activity, negative = inhibition” value was -13.5% (inactive).

With `COc1cccc(NC(=O)CN(C)CC(=O)c2c(N)n(Cc3ccccc3)c(=O)n(C)c2=O)c1`, the activity, negative = inhibition is -2.39% [at 2.33 µM] (inactive).

Consider `Cc1sc2nc(CSCC(=O)NC3CCCCC3)[nH]c(=O)c2c1C`, for which the “activity, negative = inhibition” value was -8.21% [at 0.501 µM] (inactive).

In the case of `O=C(CCc1ccccc1)NCc1ccc2c(c1)CCN2C(=O)c1ccccc1`, the “activity, negative = inhibition” value was 2.34% (inactive).

`CCOC(=O)Cn1c(SC)nc2sc3c(c2c1=O)CC(C)(C)OC3`: the “activity, negative = inhibition” value was 8.03% (inactive).

Take `Cc1ccc(CCNC(=O)Cn2c(-c3cccs3)cc3cc(F)ccc32)cc1`: the “activity, negative = inhibition” value is 1.67% (inactive).

Consider `Cc1cc2c(=O)n(CC(=O)NCC(=O)Nc3ccc(C(C)C)cc3)cnc2s1`, for which the activity, negative = inhibition is 12.3% [at 102 µM] (inactive).

Turning to `CCOC(=O)c1nn(-c2cccc(C)c2)cc1C(=O)c1ccccc1`, the “activity, negative = inhibition” value is -45.6% [at 2.33 µM] (inactive).

For `Cc1[nH][nH]c(=O)c1N=Nc1ccccc1`, the Potency is 50.1 µM (active).

For the compound `CC(=O)N1c2ccc(S(=O)(=O)N3CCCC(C(=O)Nc4cccc(F)c4)C3)cc2CC1C` (stereo not drawn), the “activity, negative = inhibition” value was -7.59% [at 12.7 µM] (inactive).

`CCOCCCNCc1cc(Br)ccc1OCC`: the “activity, negative = inhibition” value is 1.6% [at 12.7 µM] (inactive).

Regarding `CCC(C)c1ccc2oc(-c3ccc(NC(=O)c4cc5ccccc5o4)cc3)nc2c1` (stereo not drawn), the “activity, negative = inhibition” value was -8.57% (inactive).

On to `Cc1ccc(SCC(=O)Nc2ccc3oc(-c4ccccc4C)nc3c2)cc1`, for which the “activity, negative = inhibition” value is 9.03% (inactive).

With `N#Cc1nc(/C=C/c2ccc(F)cc2)oc1NC1CCCCC1`, the “activity, negative = inhibition” value is 2.98% (inactive).

As for `CCCCCn1c(=O)[nH]c2cc(C(=O)NCCN(C)CCCC)ccc2c1=O`, the “activity, negative = inhibition” value was -2.06% (inactive).

With `Cc1cccc(C)c1NC(=O)CSc1ccc([N+](=O)[O-])cn1`, the “activity, negative = inhibition” value is -14.7% (inactive).

Take `COC(=O)C1CCN(C(=O)NC2CC(=O)N(c3ccc4c(c3)OCCO4)C2)CC1` (stereo not drawn): the activity, negative = inhibition was 21.6% [at 0.501 µM] (inactive).

Regarding `C[C@@H]1NC(=O)[C@@]2(C)[C@@H](c3ccccc3)[C@H]3COc4ccccc4[C@@H]3N2C1=O`, the “activity, negative = inhibition” value was -3.98% [at 0.501 µM] (inactive).

Consider `COc1ccc(CNC(=O)COC(=O)c2ccc(C)c(S(=O)(=O)N3CCOCC3)c2)cc1OC`, for which the “activity, negative = inhibition” value was -2.29% (inactive).

In the case of `Cc1ccc(-c2noc(C3CCCN(C(=O)c4cccc(Cl)c4)C3)n2)o1` (stereo not drawn), the Potency is 39.8 µM (active).

As to `CCCc1nn2c(=O)cc(COC(=O)c3ccc(NC(=O)C(C)Oc4ccccc4)cc3)nc2s1` (stereo not drawn), the “activity, negative = inhibition” value is 12.4% (inactive).

In the case of `CC(=O)c1cccc(OCc2cc(C(=O)NC(C)Cc3cccnc3)no2)c1` (stereo not drawn), the “activity, negative = inhibition” value was 10.3% [at 102 µM] (inactive).

(Values after PubChem BioAssay AID504332 (National Center for Advancing Translational Sciences (NCATS), 2011).)
